SMN2 splice enh = SMN2 splice variant enhancement; HEK293 SMN2-luciferase splicing reporter, luminescence, 30-36 h; Potency, µM (highest dose often 46.1 µM), for inactives: top-dose activity change, positive = activation, actives largely listed as activators; actives 2.8% (n = 210,000); AID 1458; also: % of control where 0% means no effect; nearly all actives have a fitted effect of over 55% in size
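HEK293 cells carry an SMN2 […]–luciferase reporter in which exon 7 inclusion puts luciferase in frame. Cells were plated 10-12 h before compound addition, then incubated 30-36 h at 37C. ONE-Glo luminescence was read; sodium butyrate at 4.5 mM final served as control.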
ELG1 genotoxic = induces genotoxicity in HEK293T cells with luciferase-tagged ELG1; HEK293T ELG1-luciferase reporter, luminescence, 16 h; Potency, µM (top dose mostly 46 µM), inactives show top-dose activity change, positive = activation, hits mostly activators; actives 1.3% (n = 330,000); also: % of control where 0% means no effect; nearly all actives have a fitted effect of over 60% in size
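HEK293T cells expressing luciferase-tagged ELG1 were exposed to compound or DMSO vehicle for 16 hr at 37 °C and 5% CO2. Luciferase activity was then measured with ONE-Glo after 30 min at room temperature.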
NPC1 promoter act = activates the NPC1 promoter. Huh7 NPC1 promoter luciferase reporter, 24 h. Potency, µM (titrated, usually from 9.22 µM), for the others: top-dose activation, most hits filed as activators. actives 2.4% (n = 320,000). AID 485313; also: % of control where 0% means no effect; nearly all actives have a fitted effect of over 60% in size
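Stably transfected Huh7 (NPC1 promoter→luciferase), 1500 cells/well in Opti-MEM + 10% FBS, 2 h settle, then compound 24 h at 37 °C. Luminescence after 10 min with Amplite reagent.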
FLuc counter = inhibits or activates purified firefly luciferase, miR-21 counter-screen; purified FLuc, Km substrates, luminescence inhibition; actives 6.9% (n = 360,000); P08659; AID 588342; Potency, µM (highest dose often 57.5 µM), for inactives: at the highest dose activity change, negative = inhibition, actives largely listed as inhibitors;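 also: plate controls were vehicle for no effect and reference inhibitor for full effect; nearly all actives have a fitted effect of over 55% in size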
Target sequence (P08659 whole entry, looked up): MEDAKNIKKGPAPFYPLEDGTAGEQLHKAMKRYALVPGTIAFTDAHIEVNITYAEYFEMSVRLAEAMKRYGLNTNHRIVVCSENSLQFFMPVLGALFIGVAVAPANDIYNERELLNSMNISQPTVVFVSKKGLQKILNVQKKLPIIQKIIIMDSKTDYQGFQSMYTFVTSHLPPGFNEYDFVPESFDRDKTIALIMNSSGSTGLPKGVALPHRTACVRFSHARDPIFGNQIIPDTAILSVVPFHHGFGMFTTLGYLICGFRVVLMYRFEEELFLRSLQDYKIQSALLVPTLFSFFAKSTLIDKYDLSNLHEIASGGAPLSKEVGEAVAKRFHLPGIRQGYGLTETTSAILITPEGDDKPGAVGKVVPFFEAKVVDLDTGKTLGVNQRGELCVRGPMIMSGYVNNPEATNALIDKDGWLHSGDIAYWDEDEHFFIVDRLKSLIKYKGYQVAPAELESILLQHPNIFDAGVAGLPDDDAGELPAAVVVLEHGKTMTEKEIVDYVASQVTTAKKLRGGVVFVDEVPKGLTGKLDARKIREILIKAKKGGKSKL
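Purified P. pyralis luciferase, 10 nM final, with Km-level 10 uM D-luciferin and 10 uM ATP in 50 mM Tris acetate pH 7.5, 10 mM Mg acetate, 0.01% Tween-20, 0.05% BSA; 6-point qHTS titration about 60 µM downward; luminescence read.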
KinaseGlo FLuc = blocks Kinase-Glo luciferase, a counter-screen artifact; Q27757; Kinase-Glo luciferase, ATP luminescence, 8 min; Potency, µM (doses to about 38.3 µM), inactives show top-dose activity change, negative = inhibition, most hits filed as inhibitors; actives 0.28% (n = 200,000); AID 1379; also: % is scaled to controls: 0 for no effect and ±100 for the full control effect; nearly all actives have a fitted effect of over 60% in size
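Light output from Kinase-Glo luciferase with luciferin and 10 uM ATP in 50 mM imidazole pH 7.2, KCl, MgCl2, Tween 20, BSA; compound pin-delivered, 8-min ambient incubation, then luminescence read.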
Rab9 prom act = activators of Rab9 promoter; Huh7 Rab9 promoter-luciferase reporter, luminescence, 24 h; Potency, µM (doses to about 9.22 µM), inactives show at the highest dose activation, negative = inhibition, most hits filed as activators; actives 2.8% (n = 320,000); AID 485297; also: % of control where 0% means no effect; nearly all actives have a fitted effect of over 60% in size
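Luminescence read-out: Huh7 cells stably expressing Rab9-luciferase, treated 24 h with compound at 37 °C, then lysed with luciferase reagent for 10 min at ambient before reading.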
* hit, by the source's call; ? = inconclusive; nt = not tested or not shown; ! = not active in a repeat; [ ] = another dose, or the depositor's remark. Shown are actives, neighbours in structure and some others; about 7.3% of the full set was active somewhere. Calls follow the shape of the dose curve; as a rule, active = well fitted curve in the direction sought with a large enough effect; inconclusive = small, poorly fitted or top-dose-only effect, or another doubt; inactive = no such curve, though single readings can be large; an effect the other way counts as inactive or inconclusive. Potency is read from the fitted curve at half-maximal effect.

SMILES | SMN2 splice enh | ELG1 genotoxic | NPC1 promoter act | FLuc counter | KinaseGlo FLuc | Rab9 prom act
Cc1ccc(-n2nc(C)c3nc(CCC(=O)Nc4cccc(C)c4C)c(=O)n(C)c32)cc1 | nt | nt | nt | 6.2% | nt | nt
C/C(=N\N1C(=O)c2ccccc2C1=O)c1cccc([N+](=O)[O-])c1 | 13.5% | -0.2% | -0.6% | 16.9µM* | -1.2% | 0.6%
O=C(Cc1ccccc1)Nc1ccc(NC(=O)c2ccccc2)nc1 | nt | ? | 2.82µM* | ? | nt | 2.24µM*
CC(C)(C)c1ccc(-c2noc(CCC(=O)Nc3cccnc3)n2)cc1 | nt | ? | -38.7% | 1.69µM* | nt | -36.8%
COc1ccc(N2CC(NC(=O)c3cc4ccccc4o3)CC2=O)cc1OC (stereo unspecified) | nt | nt | nt | 2.4% | nt | nt
O=C(NC(=S)Nc1cccnc1Cl)c1ccco1 | 14.6% | 8.4% | 21.9% | 15.1µM* | -16.3% | ?
COc1ccc2c(c1)C1=NN(/C(C)=C/C(C)=O)C(c3ccc(F)cc3)C1CC2 (stereo unspecified) | 8.0% | ? | 24.6% | 26.9µM* | -4.5% | 19.0%
O=S(=O)(Nc1ccc2c(c1)OCO2)c1cccs1 | -3.2% | -1.8% | 0.1% | -2.9% | -4.2% | 2.0%
C/C(=N\NC(=O)c1c(Cl)c(C)nn1C)c1cccc(NC(=O)COc2ccc(Cl)cc2)c1 | 13.4% | 3.2% | ? | 8.49µM* | -0.2% | 26.2%
c1csc(-c2ccn[nH]2)c1 | nt | 3.6% | -0.4% | -15.5% | nt | 1.7%
O=C(NCCc1cccs1)c1ccc(Cn2c(SCc3ccccc3)nc3cccnc32)cc1 | nt | nt | nt | 2.69µM* | nt | nt
COc1ccccc1C(=O)Nc1ccc2c(c1)OCCO2 | 12.6µM* | ? | 3.16µM* | 7.57µM* | -23.8% | 1.78µM*
Cc1c2ccccc2nc2c(F)c(NC(C)C)c(F)c(F)c12 | 15.8µM* | ? | ? | 3.01µM* | -2.9% | ?
O=c1cc(-c2ccc(O)c(O)c2)oc2ccc3ccccc3c12 | nt | 1.46µM* | ? | 2.39µM* | nt | 16.5%
CCOC(=O)c1ccc(NC(=O)c2nsc3ccccc23)cc1 | 5.62µM* | nt | nt | 2.39µM* | nt | nt
COc1ccc(-c2nn(-c3ccccc3)cc2C(=O)Nc2ccc(C(=O)O)cc2)cc1 | nt | -1.4% | 3.9% | 10.7µM* | nt | -2.0%
COc1ccc(C(=O)Nc2cccc(-c3cn4ccsc4n3)c2)c(OC)c1 | nt | nt | nt | 2.69µM* | nt | nt
Cc1nc2cc(NC(=O)Nc3ccccc3Cl)ccc2n1C | nt | 0.92µM* | 0.0891µM* | 0.379µM* | ? | 0.891µM*
Cn1c(N)c(C(=O)N/N=C/c2ccccc2)sc1=S | nt | 4.4% | -0.5% | -0.3% | nt | 3.3%
O=C(Nc1ccc(Cl)c(Cl)c1)N(Cc1c[nH]c2ccccc12)C1CCCCC1 | 3.5% | nt | nt | -6.2% | nt | nt
CC(CCc1nc2ccccc2s1)(c1ccc(O)cc1)c1ccc(O)cc1 | -7.3%[9.22 µM] | nt | nt | nt | -3.4%[7.66 µM] | nt
O=C(Nc1cccc2nsnc12)c1cccs1 | 70.9% | ? | ? | 13.5µM*! | -10.9% | 3.16µM*!
Cc1ccc(/C=C/c2onc(C)c2S(=O)(=O)N2CCC(C(=O)N3CC(C)Oc4ccccc43)CC2)cc1 (stereo unspecified) | nt | nt | nt | 0.3% | nt | nt
Cc1cccc(N2CCN(C(=O)c3cccc(-n4c(C)nc5cccnc54)c3)CC2)c1C | nt | nt | nt | -4.4% | nt | nt
Cc1ccccc1NC(=O)c1sc2nc3c(c(-c4ccco4)c2c1N)CCCC3 | -47.6% | -3.7% | -4.4% | 1.9% | -2.1% | -0.6%
SMILES | SMN2 splice enh | ELG1 genotoxic | NPC1 promoter act | FLuc counter | KinaseGlo FLuc | Rab9 prom act
Cc1sc(NC(=O)c2ccccc2)c(C#N)c1-c1ccccc1 | 8.91µM* | ? | 2.82µM* | 2.39µM* | -5.9% | 1.58µM*
CN(C)c1ccc(/C=N/O)cc1 | 27.3% | 5.1% | 4.1% | -19.5% | -6.4% | 10.4%
COc1ccc(OC)c2c(N3CC(C)OC(C)C3)cc(C(F)(F)F)nc12 (stereo unspecified) | nt | ? | 2.82µM* | 7.57µM* | nt | 3.16µM*
Cc1ccc(S(=O)(=O)OCC(=O)O)cc1 | -18.0%[9.22 µM] | nt | nt | nt | -5.8%[7.66 µM] | nt
Cc1ccccc1CNC(=O)Nc1ccc2c(c1)N(C)C(=O)c1ccccc1S2 | nt | nt | nt | -1.0% | nt | nt
Cc1ccc(-c2cc(C(=O)N3CCCc4ccccc43)c3ccccc3n2)cc1 | -17.5% | ? | 9.0% | 3.38µM* | -11.4% | 0.5%
CCOc1cc(NC(=S)NCC2CCCO2)c(OCC)cc1NC(=O)c1ccc(C)cc1 (stereo unspecified) | 2.4% | -4.4% | 0.6% | -4.1% | 1.5% | 8.7%
CCC(=O)NC(=S)Nc1cccc(NC(=O)c2ccc(Cl)cc2Cl)c1 | -7.2% | -0.1% | -14.0% | 12µM* | 0.8% | -8.5%
COc1ccc(-c2nc3ccc(N4CCN(C)CC4)cc3c(=O)[nH]2)cc1 | 48.8% | ? | 21.8% | 15.1µM* | 0.2% | 27.6%
CC(=O)NCc1ccc(-c2nc3ccccc3s2)cc1 | 14.1µM* | ? | 2.24µM* | 3.01µM* | -10.4% | 0.631µM*
Cc1ccc(C(=O)Nc2ccccc2C(=O)NCC2CCCO2)cc1 (stereo unspecified) | nt | -1.6% | -13.5% | 15.1µM* | nt | 8.7%
O=C(Nc1ccc(Br)cc1)Nc1ccccc1Cl | nt | ? | 2.24µM* | 2.69µM* | nt | ?
Cc1nc(-c2ccc(C(=O)Nc3cc(S(N)(=O)=O)ccc3C)cc2)cs1 | nt | -8.0% | 12.4% | ? | nt | 9.6%
CC(/C=N/NC(=O)c1nnn(-c2nonc2N)c1C)=C\c1ccccc1 | nt | ? | 27.9% | ? | nt | 26.0%
CN(C)c1ccc(/C=N/NC(=O)c2ccccc2Cl)cc1 | 22.4µM* | ? | -1.2% | 16.9µM* | 5.5% | 12.8%
COCCn1c(CCC(=O)Nc2ccc(OC)c(OC)c2)nc2cccnc21 | 1.3% | nt | nt | -0.8% | nt | nt
O=C(COC(=O)c1cc(-c2ccccc2)nc2ccccc12)Nc1ccc2c(c1)OCO2 | 10.1% | 0.7% | -1.7% | ? | -1.7% | -2.5%
COc1ccc(-c2nnc(C3CCN(S(=O)(=O)c4cccc(Cl)c4)CC3)o2)cc1 | -9.3% | nt | nt | -14.3% | nt | nt
Cc1c(C(=O)N2CCOCC2)oc2c1-c1nn(CC(=O)NCc3cccc(Cl)c3)cc1CC2 | nt | nt | nt | -11.0% | nt | nt
O=C(COc1ccc(F)cc1)Nc1ccccc1C(=O)OCc1cc(=O)n2nc(C3CC3)sc2n1 | nt | nt | nt | 4.1% | nt | nt
CCCCN(C)CCNC(=O)c1ccc2c(=O)n(CCc3ccccc3)c(=O)[nH]c2c1 | -35.4% | nt | nt | 1.0% | nt | nt

Source: PubChem BioAssay (National Center for Advancing Translational Sciences (NCATS))
